High-throughput results from PubChem BioAssay.
Rows were chosen to be rich in hits. Some 0.85% of all compounds tested hit in one or more screens of this group.
Tb PGK inh: blocks T. brucei phosphoglycerate kinase. P07378. PGK/GAPDH coupled, Kinase-Glo luminescence, 60 min. Potency, µM (titrated, usually from 57.5 µM), inactives show at the top dose activity change, negative = inhibition, usual class: inhibitors. actives 0.043% (n = 380,000). AID 602233; also: nearly all actives have a fitted effect of over 60% in size
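Luminescent ATP detection (Kinase-Glo Plus) follows a 60-minute room-temperature incubation, with wells lacking PGK as controls. Buffer: 100 mM TEA (pH 7.6), 5 mM MgCl2, 0.01% Tween-20. Coupling enzyme GAPDH (100 nM final) supplies unstable 1,3-BPG in-well.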
TDP1 inh: TDP1 (human) enzyme inhibition. actives 0.28% (n = 350,000). Q9NUW8. Potency, µM (series often up to 130 µM), without a hit: top-dose activity change, negative = inhibition, hits mostly inhibitors. recombinant TDP1, AlphaScreen DNA substrate cleavage. AID 485290; also: nearly all actives have a fitted effect of over 40% in size
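E. coli-derived human Tdp1, 1 nM final. Cpd preinc 15 min RT; substrate 15 nM final, 5 min RT; AS bead mix 10 ug/ml final, 10 min RT. Signal loss = tyrosine-FITC cleavage. No-enzyme wells = max signal.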
GLS inhibitor: glutaminase GLS (human) inhibition; O94925; GLS enzymatic activity, qHTS titration; Potency, µM (titrated, usually from 45.5 µM), inactives show top-dose activity change, negative = inhibition, usual class: inhibitors; actives 0.21% (n = 410,000); AID 624170
Target sequence (O94925 whole entry, looked up): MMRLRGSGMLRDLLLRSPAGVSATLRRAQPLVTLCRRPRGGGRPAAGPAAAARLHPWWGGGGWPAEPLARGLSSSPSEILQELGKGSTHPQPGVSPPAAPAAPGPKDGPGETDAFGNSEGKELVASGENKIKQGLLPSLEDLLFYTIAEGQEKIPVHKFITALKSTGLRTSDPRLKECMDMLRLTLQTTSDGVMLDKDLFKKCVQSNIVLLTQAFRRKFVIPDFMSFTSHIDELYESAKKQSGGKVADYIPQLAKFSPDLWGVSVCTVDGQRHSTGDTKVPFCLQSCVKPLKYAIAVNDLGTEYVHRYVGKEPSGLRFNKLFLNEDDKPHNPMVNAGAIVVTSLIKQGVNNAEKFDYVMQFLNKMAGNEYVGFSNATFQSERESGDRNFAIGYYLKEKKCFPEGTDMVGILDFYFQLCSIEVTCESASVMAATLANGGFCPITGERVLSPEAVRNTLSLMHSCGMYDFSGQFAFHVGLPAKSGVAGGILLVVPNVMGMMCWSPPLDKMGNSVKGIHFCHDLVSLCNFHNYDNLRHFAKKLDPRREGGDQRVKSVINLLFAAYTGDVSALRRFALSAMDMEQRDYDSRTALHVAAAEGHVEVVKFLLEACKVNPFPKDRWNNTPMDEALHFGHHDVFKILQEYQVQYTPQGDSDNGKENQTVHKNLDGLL
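Enzyme dispensed in phosphate buffer (45 mM, pH 8.2, 0.02% Tween-20), compounds pinned in, then 1 mM L-glutamine solution and the glutamate oxidase–HRP–Amplex Red mix added; fluorescence read immediately and again after 30 min at room temperature.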
BLM inh: Bloom syndrome helicase (human) inhibition. P54132. recombinant BLM DNA unwinding, fluorescence dequenching. Potency, µM (doses to about 56.1 µM), for inactives: at the top dose activity change, negative = inhibition, most hits filed as inhibitors. actives 0.2% (n = 350,000). AID 2528;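 also: plate controls were vehicle for no effect and no enzyme for full effect; nearly all actives have a fitted effect of over 35% in size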
APEX1 inh: blocks human APE1 abasic DNA cleavage; AID 2517; Potency, µM (highest dose often 65.8 µM), for the others: at the top dose activity change, negative = inhibition, usual class: inhibitors; recombinant APE1, TAMRA/BHQ-2 abasic DNA cleavage fluorescence; actives 0.35% (n = 350,000); P27695;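 also: plate controls were vehicle for no effect and reference inhibitor for full effect; nearly all actives have a fitted effect of over 55% in size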
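Measures dequenching upon AP-site incision of a 5'-TAMRA/3'-BHQ-2 THF-containing duplex, 50 nM; human APE1 0.75 nM after 15 min room-temperature exposure to compound; kinetic three-point read at one-minute spacing.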
RECQ1 inh: blocks DNA unwinding by human RECQ1. RECQ1 DNA unwinding, red fluorescence kinetic read. Potency, µM (highest dose often 57.3 µM), inactives show at the top dose activity, negative = inhibition, actives largely listed as inhibitors. actives 0.54% (n = 240,000);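 also: plate controls were vehicle for no effect and no enzyme for full effect; nearly all actives have a fitted effect of over 30% in size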
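RECQ1T1 50 nM; forked duplex (20 bp + 30-nt ss tails) 200 nM, ATP 2 mM final; pH 8.0, 2 mM MgCl2, 2.5 ug/ml poly(dI-dC); 15 min compound preincubation; discontinuous kinetic read over 2 h at RT.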
Starred values were filed as active, the others as inactive; i = inactive; ? = inconclusive; · = no result given; [ ] = dose if it differs, or a comment. Calls follow the shape of the dose curve; as a rule, active = well fitted curve in the direction sought with a large enough effect; inconclusive = small, poorly fitted or top-dose-only effect, or another doubt; inactive = no such curve, though single readings can be large; an effect the other way counts as inactive or inconclusive. Unless noted, % is scaled to controls: 0 for no effect and ±100 for the full control effect; potency is read from the fitted curve at half-maximal effect.

SMILES	Tb PGK inh	TDP1 inh	GLS inhibitor	BLM inh	APEX1 inh	RECQ1 inh
COc1ccc(C(=O)Nc2nnc(Cc3cccs3)s2)cc1OC	2%	5%	-11%	-3%	0%	i
COc1ccc(C(=O)N(Cc2ccccc2)Cc2ccccc2)c(O)c1	·	-1%	·	·	·	·
C/C(=N\Nc1ccc(C(=O)O)cc1)c1ccc2c(c1)Nc1ccccc1S2	-5%	-9%	18µM*	-8%	-9%	-3%
NCc1ccccc1CC(=O)N[C@@H]1C(=O)N2C(C(=O)O)=C(CSc3nnnn3CC(=O)O)CS[C@@H]12	·	10µM*	-32%[20 µM]	2%[21.4 µM]	·	1%[25.9 µM]
Cc1ccc(N(C)S(=O)(=O)c2ccc3c(c2)CCC(=O)N3)cc1C	·	-3%	·	·	·	·
COc1ccc(Nc2ccccc2NC(=O)c2ccccc2Br)cc1	4%	10%	10µM*	-5%	36%	·
Cc1nnc(C(C)C)n1C1C[C@H]2CC[C@@H](C1)N2CC[C@H](NC(=O)C1CCC(F)(F)CC1)c1ccccc1 (some centres not stated)	·	·	0%	·	·	·
Cn1nnnc1SCC1=C(C(=O)O)N2C(=O)[C@@H](NC(=O)[C@@H](O)c3ccccc3)[C@@H]2SC1	·	9%[21 µM]	-10%[20 µM]	6%[21.4 µM]	·	-2%[25.9 µM]
C=C(C)[C@@H]1C2=CC(C(=O)OC)=C(C[C@@H](C(=C)C)[C@H]3O[C@H]3C3=C[C@H]1OC3=O)O2	·	1%	·	·	·	·
CC1(C)S[C@@H]2[C@H](NC(=O)C(C(=O)Oc3ccc4c(c3)CCC4)c3ccccc3)C(=O)N2[C@H]1C(=O)O (some centres not stated)	·	·	7.9µM*	·	·	·
CSc1nsc(/C=C/Nc2ccc(C(=O)O)cc2)c1C#N	-15%	7%	-21%	28µM*	?	-6%
CO[C@@H]1[C@@H](OC2OC(C)C(OC3CC(C)(O)C(O)C(C)O3)C(N(C)C)C2O)[C@@H](CC=O)C[C@@H](C)[C@@H](OC2CCC(N(C)C)C(C)O2)/C=C/C=C/C[C@@H](C)OC(=O)C[C@H]1OC(C)=O (some centres not stated)	·	·	14%	·	·	·
O=[N+]([O-])O[C@@H]1CO[C@H]2[C@@H]1OC[C@@H]2O	·	·	·	·	-1%	·
O=C(ONC(=O)C1C2C=CC(C2)C1C(=O)NOC(=O)c1ccccc1)c1ccccc1 (configuration not stated)	9%	·	13µM*	·	·	·
CCn1cc(C(=O)O)c(=O)c2cc(F)c(N3CCN(C(=S)Nc4ccc(OC)cc4)CC3)cc21	3%	·	0%	-5%	-1%	4%
O=C(O)c1cc(O)c2c(c1)[C@@H]([C@H]1c3cc(C(=O)O)cc(O)c3C(=O)c3c(O[C@@H]4O[C@H](CO)[C@@H](O)[C@H](O)[C@H]4O)cccc31)c1cccc(OC3O[C@H](CO)[C@@H](O)[C@H](O)[C@H]3O)c1C2=O (some centres not stated)	?	·	?	·	0.084µM*	·
CCOC(=O)C1CCN(c2nc(C)cc(C)c2C#N)CC1	-5%	3%	8%	-10%	-4%	3%
Cc1ccc(/C=N/Nc2nc(C(C)(C)C)cs2)o1	·	8%	4%	-12%	-6%	11%
O=C(O)CCn1c2c(c3ccccc31)C[C@H](NS(=O)(=O)c1ccc(F)cc1)CC2	·	·	-1%	1%	·	·
c1coc(-c2nc3ccccc3nc2-c2ccco2)c1	-2%[11.5 µM]	·	?	16µM*	-12%	?
O=C(O)c1[nH]c2ccccc2c1C(c1ccccc1)c1c(C(=O)O)[nH]c2ccccc12	-7%	·	11µM*	6%	49%	·
Oc1ccc(-c2n[nH]c(=S)n2-c2ccc3c(c2)OCCO3)cc1	-9%	3%	2%	-5%	-1%	-10%
N/C(=N\OC(=O)CCCc1ccccc1)c1cccc([N+](=O)[O-])c1	i	6%	4%	-1%	?	i
CCCCc1oc2ccc(NS(C)(=O)=O)cc2c1C(=O)c1ccc(OCCCN(CCCC)CCCC)cc1	·	·	-3%	·	·	·
CCn1cc(C(=O)O)c(=O)c2cc(F)c(N3CCN(C(=S)NC(=O)c4cc(OC)cc(OC)c4)CC3)cc21	-5%	45µM*	8%	3%	-12%	·
SMILES	Tb PGK inh	TDP1 inh	GLS inhibitor	BLM inh	APEX1 inh	RECQ1 inh
O=C(/C=C/c1ccco1)N1CCN(S(=O)(=O)c2ccccc2)CC1	?	10µM*	?	·	?	·
N#C/C(=C\c1ccc(O)c(O)c1)C(=O)N1CCCC1	-5%	3%	?	-9%	-11%	2%
COc1cc(/C=C2\SC(=S)N(Nc3ccccc3)C2=O)ccc1O	-16%	0%	-14%	-28%	6%	-2%
C/C(=N/Nc1ccc(C(=O)O)cc1)c1ccc2c(c1)Nc1ccccc1S2	-4%	·	12%	·	·	·
CN(CCO)c1nc2c(c(=O)n(Cc3ccc(Cl)cc3)c(=O)n2C)n1C	0%	·	8.9µM*	-8%	-5%	·
CC(C)c1ccc(S(=O)(=O)/N=C2/C=C(Sc3ncn[nH]3)C(=O)c3ccccc32)cc1	-11%	7%	11%	10µM*	4%	0%
CCCN(CCC)C(=O)C(CCC(=O)OCCCN1CCN(CCOC(=O)Cc2c(C)n(C(=O)c3ccc(Cl)cc3)c3ccc(OC)cc23)CC1)NC(=O)c1ccccc1 (configuration not stated)	·	·	3%	·	·	·
COc1ccc(CCCCCCOCc2ccccc2)cc1	1%	20µM*	-1%	·	-13%	·
CCOc1cc(/C=C2\SC(=S)N(Nc3ccccc3)C2=O)ccc1O	-16%	10%	19%	-22%	?	25µM*
CCCCNC(=S)N/N=C/c1cccc(OCC)c1O	3%	5%	8.9µM*	-8%	0%	-1%
N=C(N)c1ccc(OCCCOc2ccc(C(=N)N)cc2Br)c(Br)c1	·	·	4%	·	·	·
CC1(C)Cc2c(C#N)c(N3CCN(C(=O)c4ccccc4)CC3)nc(-c3ccco3)c2CS1	1%	2%	13%	28µM*	3%	-1%
Cc1ccc(/C=N/Nc2nc3ccccc3s2)o1	5%	11%	8.9µM*	-10%	-4%	-5%
COc1ccccc1-c1no[n+]([O-])c1C#N	·	·	·	·	-2%	·
COc1ccc2nc(N3C(=O)C(O)=C(C(=O)c4ccco4)C3c3ccc(C)o3)sc2c1 (configuration not stated)	-12%	6%	10µM*	·	-2%	·
CC1=C(/C=C/C(C)=C/C=C/C(C)=C\CO)C(C)(C)CCC1	·	9%	·	·	8%	i
